The whole screen tested about 340,000 compounds, of which about 1,000 (0.29%) were called active. Cut-off read from the data, not from the text of the source: inconclusive = inhibition above about 29% without an active follow-up result; inactive = below that. A selection follows. Potency and affinity values are given separately.

This assay deals with Genome polyprotein (Dengue virus type 2 (strain 16681-PDK53)) (UniProt P29991). Kind of assay: Dengue-2 NS5 methyltransferase inhibitors, primary screen, biochemical, confirmation dose response (AID 588689). To be noted: Dengue-2 NS5 methyltransferase capping enzyme assay, at 25 µM, stronger effect = higher value.

For the molecule `O=C(c1cc(-c2ccc(Br)cc2)nc2ccccc12)N1CCC1`, the inhibition is -2.19% (inactive).

On to `COc1ccccc1N1CCN(C(=O)c2oc3c(c2C)C(=O)CC(C)(C)C3)CC1`, for which the inhibition was 4.65% (inactive).

In the case of `O=C(N/N=C/C(Cl)=C\c1ccccc1)c1cnccn1`, the inhibition is -6.4% (inactive).

Consider `C=CC[C@H](CC(=O)N[C@H](CO)Cc1ccccc1)C(=O)N[C@@H](COC(=O)[C@H](CC=C)CC(=O)OC(C)(C)C)Cc1c[nH]c2ccccc12`, for which the inhibition is -0.83% (inactive).

As to `COc1ccc(/C=C2/SC(=O)N(CCC(=O)Nc3ccc(S(=O)(=O)Nc4nccs4)cc3)C2=O)cc1`, the inhibition is -5.09% (inactive).

As for `O=C(/C(=C(/[O-])c1ccccc1)[n+]1ccccc1)c1ccc([N+](=O)[O-])cc1`, the inhibition was 3.25% (inactive).

For `CCCc1ncc(CN2CCCCC2C(=O)Nc2ccc(Oc3ccccc3)nc2)cn1` (configuration not stated), the inhibition is -5.15% (inactive).

On to `CCCCn1c(N)c(N(C)C(=O)c2cn(-c3ccccc3)nc2-c2ccccc2)c(=O)[nH]c1=O`, for which the inhibition was -2.61% (inactive).

For `NS(=O)(=O)c1ccc2nc(NC(=O)Nc3ccc(F)cc3)sc2c1`, the inhibition was -9.52% (inactive).

In the case of `O=C(Nc1ccc(Cl)c(S(=O)(=O)N2CCOCC2)c1)c1cccs1`, the inhibition was -1.55% (inactive).

As for `CC(=O)Nc1ccc(NC(=O)c2nc(S(=O)(=O)Cc3cccc(C)c3)ncc2Cl)cc1`, the inhibition is -42.6% (inactive).

`Cc1cccc(CS(=O)(=O)c2ncc(Cl)c(C(=O)Nc3c(C)cccc3C)n2)c1`: the inhibition is -57.4% (inactive).

Regarding `O=C(Nc1ncccc1O)c1ccc2c(c1)OCO2`, the inhibition is 0.74% (inactive).

`Cc1cc(Cl)ccc1OCC(=O)Nc1ccccc1C(=O)N1CCOCC1`: the inhibition was 5.18% (inactive).

Turning to `O=C1CC(c2ccccc2)NC(=S)N1` (configuration not stated), the inhibition was 3.85% (inactive).

As to `O=C1NC(=S)NC1(c1ccccc1)c1ccccc1`, the inhibition is -4.65% (inactive).

`CCCCSc1nc(O)c(C2OC(=O)c3c2ccc(OC)c3OC)c(=O)n1-c1ccccc1` (configuration not stated): the inhibition was 17.6% (inactive).

With `CCCSc1nc(O)c(C2OC(=O)c3c2ccc(OC)c3OC)c(=O)n1-c1ccccc1` (configuration not stated), the inhibition is 11.7% (inactive).

Turning to `CCSc1nc(O)c(C2OC(=O)c3c2ccc(OC)c3OC)c(=O)n1CC` (configuration not stated), the inhibition was 6.79% (inactive).

In the case of `CCCCSc1nc(O)c(C2OC(=O)c3c2ccc(OC)c3OC)c(=O)n1C` (configuration not stated), the inhibition was -5.49% (inactive).

As for `Cc1cc2c3c([nH]c2cc1S(=O)(=O)NCc1ccc(CN2CCCCCC2)o1)CCCC3=O`, the inhibition is -7.25% (inactive).

Turning to `Cc1ccc(S(=O)(=O)N/N=C/c2ccc(O)c(O)c2)cc1[N+](=O)[O-]`, the inhibition is 0.74% (inactive).

Consider `CCN(CC)CCNC(=O)c1ccc(NC(=O)c2cc(S(=O)(=O)N3CCCCC3)ccc2N2CCOCC2)cc1`, for which the inhibition is -2.25% (inactive).

For the molecule `COc1ccc(-n2cccc2C=O)cc1`, the inhibition was -11.6% (inactive).

As to `Cc1cc2nc3s/c(=C/c4ccc(-c5ccccc5C(=O)O)o4)c(=O)n3c2cc1C`, the inhibition was -33.6% (inactive).

With `Cc1cc2nc(/C(C#N)=C\c3ccc(-c4ccccc4C(=O)O)o3)[nH]c2cc1C`, the inhibition was -2.36% (inactive).

Take `CCOC(=O)CSc1nc(N)c(C#N)c(-c2ccc(OCC)cc2)c1C#N`: the inhibition was -3.48% (inactive).

For the molecule `COc1cc(/C=C2\C(C)=C(C#N)c3nc(N)c(C#N)c(C)c32)ccc1OCC(=O)O`, the inhibition was -6.96% (inactive).

Consider `O=C1OC(c2ccccc2)=CC1=Cc1ccccc1O`, for which the inhibition was -6.29% (inactive).

Take `CC1CCCC(NC(=O)C2N(CCCN3CCCC3)C(=O)C3C(C(=O)Nc4ccc(Cl)cc4)C4C=CC32O4)C1C` (configuration not stated): the inhibition was -9.14% (inactive).

For `Cc1cc(C)cc(NC(=O)COC(=O)Cc2ccccc2F)c1`, the inhibition is -2.95% (inactive).

Regarding `CS(=O)(=O)NCc1nnc(SCc2c(F)cccc2Cl)o1`, the inhibition was -7.53% (inactive).

As for `C=CCn1c(SCC(=O)/C(C#N)=C(\C)N)nnc1C1CCCCC1`, the inhibition was -2.77% (inactive).

In the case of `CCN(C[C@H]1N[C@@](C)(C(=O)OC)[C@H]2C(=O)N(C)C(=O)[C@@H]12)S(=O)(=O)c1ccc(OC(F)(F)F)cc1`, the inhibition is -7.6% (inactive). Besides, for the setting “measured here: pilot screen replicate inhibition”, the inhibition is 0.305%.

As for `O=C1/C(=C/C=C/c2ccco2)SC(=S)N1NS(=O)(=O)c1ccccc1`, the inhibition was 64.5% (inactive).

As to `CC(=O)N1C(=O)/C(=C2\SC(=S)N(NS(=O)(=O)c3ccc(C)cc3)C2=O)c2ccccc21`, the inhibition is 5.31% (inactive).

Consider `Cc1ccc(S(=O)(=O)NN2C(=O)/C(=C/c3cccnc3)SC2=S)cc1`, for which the inhibition was 14.3% (inactive).

With `O=C1/C(=C\c2ccc(Br)cc2)SC(=S)N1NS(=O)(=O)c1ccccc1`, the inhibition is -8.31% (inactive).

As to `Cc1ccc(S(=O)(=O)NN2C(=O)/C(=C/c3ccc(F)cc3)SC2=S)cc1`, the inhibition is 9.54% (inactive).

For the molecule `O=C1/C(=C/c2ccccn2)SC(=S)N1NS(=O)(=O)c1ccccc1`, the inhibition was 8.55% (inactive).

Consider `O=S(=O)(NCc1nc2ccccc2[nH]1)c1ccccc1`, for which the inhibition was -2.6% (inactive).

For the molecule `O=C(NC1CC1)C1=C[C@@H](c2csc3ccccc23)C[C@@H](OCc2ccc(CO)cc2)O1`, the inhibition was -6.54% (inactive).

With `O=C(COC(=O)C1CC2CCCC(C1)C2=O)Nc1nc(-c2ccc(F)c(F)c2)cs1` (configuration not stated), the inhibition is 11% (inactive).

On to `CN(C)C(=O)c1ccc(NC(=O)c2cccc(S(=O)(=O)N3CCCc4ccccc43)c2)cc1`, for which the inhibition was 4.32% (inactive).

Turning to `CC(NC(=O)c1cccnc1)C(c1cccs1)N1CCOCC1` (configuration not stated), the inhibition is 0% (inactive).

In the case of `CSc1cccc(NC(=O)C2CCN(S(=O)(=O)c3cnc[nH]3)CC2)c1`, the inhibition is -4.39% (inactive).

Regarding `COc1cccc(CNC(=O)c2cccc(NC(=O)C3=C(C)OCCS3)c2)c1`, the inhibition is -1.39% (inactive).

As to `O=C(Nc1cccc([N+](=O)[O-])c1)N1CCCCCC1`, the inhibition is -0.65% (inactive).

In the case of `CC(C)OCCCNC(=O)c1ccc(NS(C)(=O)=O)cc1`, the inhibition was 0% (inactive).

Turning to `Cc1cc(C)c(C(=O)c2ccccc2)c(C)c1`, the inhibition was -9.32% (inactive).

Turning to `O=S(=O)(c1ccccc1)N1CCC2(CC1)CO2`, the inhibition is -6.64% (inactive).

In the case of `O=C1/C(=C/c2cccnc2)SC(=S)N1NS(=O)(=O)c1ccccc1`, the inhibition was 5.88% (inactive).

As for `CCN1C[C@@H]2[C@@H]3C(=O)N(C)C(=O)[C@@H]3[C@](Cc3ccccc3)(C1=O)N2C(=O)c1ccccc1`, the inhibition was 1.65% (inactive).

For the molecule `CC(=O)C1=C(O)C(=O)N(c2ccc(C)cc2)C1c1ccc([N+](=O)[O-])cc1` (configuration not stated), the inhibition was 2.73% (inactive).

On to `COc1cc(CN2CCCCCC2)c([N+](=O)[O-])cc1OC`, for which the inhibition is 0% (inactive).

Consider `COc1ccc(Cl)cc1NC(=O)CN(C)C(=O)c1ccc(OCc2ccccc2)c(OC)c1`, for which the inhibition was -1.46% (inactive).

Take `O=C(COc1ccc(Cl)cc1Cl)NN1C(=O)/C(=C\c2ccc(Cl)cc2)SC1=S`: the inhibition is 0% (inactive).

Take `O=C(CCCN1C(=O)/C(=C/c2ccccc2Cl)SC1=S)NNC(=O)c1ccc(Cl)cc1Cl`: the inhibition is 3.09% (inactive).

Regarding `CN1CCN(C(=O)CCN2C(=O)/C(=C\c3ccc(Cl)cc3Cl)SC2=S)CC1`, the inhibition was 0% (inactive).

For the molecule `O=C(CCCN1C(=O)/C(=C/c2ccccc2Cl)SC1=S)NNC(=O)c1ccc(Cl)cc1`, the inhibition was 28.1% (inactive).

On to `O=S(=O)(c1ccc(Cl)cc1)n1c(Cc2ccccc2)nc2ccccc21`, for which the inhibition was -6.41% (inactive).

For `CC(C)N(CC#CCC(O)(c1ccccc1)c1ccccc1)C(C)C`, the inhibition was -5.16% (inactive).

For `Cc1ccc(Cl)cc1NC(=O)CN1C(=O)NC2(CCCCCC2)C1=O`, the inhibition is 3% (inactive).

Turning to `COCCNC(=O)CCn1nc(-c2ccc(C)cc2)c2ccccc2c1=O`, the inhibition was -3.27% (inactive).

As to `NC(=O)c1sc2cc(C(F)(F)F)cnc2c1-c1ccccc1`, the inhibition is 1.48% (inactive).

For the molecule `NC(=O)CC(NC(=O)c1ccccc1)c1ccc(NCCCN2CCCC2=O)c([N+](=O)[O-])c1` (configuration not stated), the inhibition is -0.79% (inactive).

`CO[C@H]1/C=C/O[C@@]2(C)Oc3c(C)c(O)c4c(O)c(c(C=NN5CCN(C)CC5)c(O)c4c3C2=O)NC(=O)/C(C)=C\C=C\[C@H](C)[C@H](O)[C@@H](C)[C@@H](O)[C@@H](C)[C@H](OC(C)=O)[C@@H]1C`: the inhibition was 6.59% (inactive).

With `CO[C@H]1C=CO[C@@]2(C)Oc3c(C)c(O)c4c(O)c(c(C=NN5CCN(C)CC5)c(O)c4c3C2=O)NC(=O)C(C)=CC=C[C@H](C)[C@H](O)[C@@H](C)[C@@H](O)[C@@H](C)[C@H](OC(C)=O)[C@@H]1C`, the inhibition is -3.66% (inactive).

Consider `C=CCOc1ccc(/C=N/NC(=O)C(C)Sc2ccccn2)cc1OC` (configuration not stated), for which the inhibition was -7.22% (inactive).

`Cc1ccc(S(=O)(=O)N(C)C)cc1NC(=O)COC(=O)C1(c2ccccc2)CC1`: the inhibition is -4.44% (inactive).

With `O=[N+]([O-])c1ccccc1S(=O)(=O)Nc1ccc(S(=O)(=O)Nc2nccs2)cc1`, the inhibition is 3.56% (inactive).

For the molecule `O=[N+]([O-])c1cccc(S(=O)(=O)Nc2ccc(S(=O)(=O)Nc3nccs3)cc2)c1`, the inhibition was -3.24% (inactive).

For `C/C(=N\NC(=O)c1cc(C)nc2ccccc12)c1ccccn1`, the inhibition is -2.29% (inactive).

For the molecule `CC(=O)NC1=NN(C(C)=O)C(c2ccc(C(C)C)cc2)S1` (configuration not stated), the inhibition is 0.65% (inactive).

Consider `O=C(O)CSc1cc(C(=O)c2ccccc2O)cn2c(=O)c3c(-c4ccccc4)csc3nc12`, for which the inhibition is 36.4% (inactive).

For the molecule `COc1ccc(O)c(C(=O)c2cc(SCC(=O)O)c3nc4sc5c(c4c(=O)n3c2)CCCC5)c1`, the inhibition was 69.1% (inactive).

With `CCc1cc(C(=O)N(Cc2ccccc2)c2c(N)n(CCOC)c(=O)[nH]c2=O)sc1C`, the inhibition is -5.81% (inactive).

Take `CC(/C=C1\SC(=S)N(NC(=O)c2cccc(O)c2)C1=O)=C\c1ccccc1`: the inhibition is -2.56% (inactive).

`CC(/C=C1\SC(=S)N(NC(=O)c2ccc(O)cc2)C1=O)=C\c1ccccc1`: the inhibition was 2.55% (inactive).

On to `CC(/C=C1\SC(=S)N(NC(=O)c2ccc(C)cc2)C1=O)=C\c1ccccc1`, for which the inhibition is -6.45% (inactive).

Regarding `CC(/C=C1\SC(=S)N(NC(=O)c2ccccc2C)C1=O)=C\c1ccccc1`, the inhibition is 2.21% (inactive).

Source of the values: PubChem BioAssay AID588689 (Southern Research Specialized Biocontainment Screening …, 2011).
